BLM helicase inh: qHTS Assay for Inhibitors of Bloom's syndrome helicase (BLM). recombinant BLM DNA unwinding, fluorescence dequenching. 350,000 compounds, 0.2% hits. AID 2528, 2010. Potency, µM (top dose mostly 56.1 µM), most hits filed as inhibitors. RecQ-like DNA helicase BLM (Homo sapiens), P54132; note: nearly all actives have a fitted effect of over 35% in size
RECQ1 helicase: qHTS Assay for Inhibitors of RecQ-Like Dna Helicase 1 (RECQ1) | ATP-dependent DNA helicase Q1 (Homo sapiens), P46063 | Potency, µM (top dose mostly 57.3 µM), hits mostly inhibitors | RECQ1 DNA unwinding, red fluorescence kinetic read | 240,000 compounds, 0.54% hits; note: nearly all actives have a fitted effect of over 30% in size
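50 nM RECQ1T1 preincubated 15 min with compound in Tris pH 8.0 buffer with MgCl2, DTT, Tween-20 and 2.5 ug/ml poly(dI-dC); started with 200 nM TAMRA/BHQ-2 forked duplex and 2 mM ATP. Unwinding read as fluorescence (525/598 nm), two reads 2 h apart.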
TDP1 inh: qHTS Assay for Inhibitors of Tyrosyl-DNA Phosphodiesterase (TDP1); Potency, µM (doses to about 130 µM), actives largely listed as inhibitors; Tyrosyl-DNA phosphodiesterase 1 (Homo sapiens), Q9NUW8; 350,000 compounds, 0.28% hits; AID 485290, 2010; recombinant TDP1, AlphaScreen DNA substrate cleavage; note: nearly all actives have a fitted effect of over 40% in size
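E. coli-derived human Tdp1, 1 nM final. Cpd preinc 15 min RT; substrate 15 nM final, 5 min RT; AS bead mix 10 ug/ml final, 10 min RT. Signal loss = tyrosine-FITC cleavage. No-enzyme wells = max signal.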
L3MBTL1 block: qHTS Assay for the Inhibitors of L3MBTL1. Lethal(3)malignant brain tumor-like protein 1 (Homo sapiens), Q9Y468. AlphaScreen L3MBTL1–H3K9me1 peptide binding. Potency, µM (highest dose often 57.1 µM), most hits filed as inhibitors. 230,000 compounds, 0.66% hits; note: nearly all actives have a fitted effect of over 60% in size
Target sequence (Q9Y468 whole entry, looked up): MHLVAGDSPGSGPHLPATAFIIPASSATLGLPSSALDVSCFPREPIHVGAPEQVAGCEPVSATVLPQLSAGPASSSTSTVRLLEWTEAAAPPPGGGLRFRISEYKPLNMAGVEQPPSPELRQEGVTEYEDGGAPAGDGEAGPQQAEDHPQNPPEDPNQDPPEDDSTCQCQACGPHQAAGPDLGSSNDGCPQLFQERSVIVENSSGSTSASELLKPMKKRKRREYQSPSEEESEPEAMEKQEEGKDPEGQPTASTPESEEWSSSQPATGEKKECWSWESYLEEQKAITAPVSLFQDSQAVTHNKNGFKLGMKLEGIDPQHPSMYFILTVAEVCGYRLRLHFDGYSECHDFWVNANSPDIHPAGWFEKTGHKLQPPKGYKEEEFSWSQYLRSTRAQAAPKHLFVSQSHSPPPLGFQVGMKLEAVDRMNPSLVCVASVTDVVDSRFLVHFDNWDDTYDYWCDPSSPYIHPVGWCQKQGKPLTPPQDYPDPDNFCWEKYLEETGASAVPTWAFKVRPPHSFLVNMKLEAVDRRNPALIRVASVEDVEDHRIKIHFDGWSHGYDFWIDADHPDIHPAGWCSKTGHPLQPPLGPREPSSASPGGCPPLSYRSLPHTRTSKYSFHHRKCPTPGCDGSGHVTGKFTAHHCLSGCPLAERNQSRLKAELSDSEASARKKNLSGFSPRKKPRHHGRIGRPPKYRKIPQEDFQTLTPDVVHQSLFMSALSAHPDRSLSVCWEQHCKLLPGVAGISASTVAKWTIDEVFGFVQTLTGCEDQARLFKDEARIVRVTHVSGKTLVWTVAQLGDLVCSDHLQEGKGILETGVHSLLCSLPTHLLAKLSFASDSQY
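Read-out is AlphaScreen signal from streptavidin donor and nickel chelate acceptor beads (10 ug/mL final each) bridging L3MBTL1 (50 nM) and biotinylated K9-monomethylated H3(1-15) peptide (75 nM), after 30 min compound exposure at room temperature.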
KDM4E inh: qHTS Assay for Inhibitors of Human Jumonji Domain Containing 2E (JMJD2E) | JMJD2E catalytic domain, FDH-coupled NADH fluorescence (FDH is formaldehyde dehydrogenase) | Potency, µM (titrated, usually from 57.1 µM), usual class: inhibitors | 230,000 compounds, 1.6% hits | AID 2147, 2009; active = well fitted inhibition curve with a large enough effect, not every such curve was filed as active; inconclusive = small, poorly fitted or top-dose-only effect, or another doubt; inactive = no such curve, though single readings can be large or run the other way; note: nearly all actives have a fitted effect of over 50% in size
APE1 inh: qHTS Assay for Inhibitors of the Human Apurinic/apyrimidinic Endonuclease 1 (APE1); DNA repair nuclease/redox regulator APEX1 (Homo sapiens), P27695; recombinant APE1, TAMRA/BHQ-2 abasic DNA cleavage fluorescence; Potency, µM (top dose mostly 65.8 µM), actives largely listed as inhibitors; AID 2517, 2012; 350,000 compounds, 0.35% hits; note: nearly all actives have a fitted effect of over 55% in size
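Kinetic fluorescence read (525 ex/598 em nm, three reads 60 s apart) of AP-site incision; signal = third minus first read. Enzyme 0.75 nM, dual-labelled THF duplex 50 nM, compound preincubation 15 min RT.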
A number is an active result; – = inactive; ? = inconclusive; · = not tested or not shown; ! = not confirmed by another sample; [ ] = remark or other dose. The entries come from a sample that favours hits as a whole. Unless noted, calls come from the whole dose curve; as a rule, active = well fitted curve in the direction sought with a large enough effect; inconclusive = small, poorly fitted or top-dose-only effect, or another doubt; inactive = no such curve, though single readings can be large; an effect the other way counts as inactive or inconclusive.

SMILES | BLM helicase inh | RECQ1 helicase | TDP1 inh | L3MBTL1 block | KDM4E inh | APE1 inh
Oc1ccc2ccccc2c1CN1CCCC1 | – | – | – | – | 32µM | –
CCc1ccccc1N(c1nc(-c2ccc(OC)c(OC)c2)no1)c1nc(-c2ccc(OC)c(OC)c2)no1 | – | · | – | · | · | ·
Cc1c(C(=O)NCc2ccc3c(c2)OCO3)oc2ccc(S(=O)(=O)N3CCCC3)cc12 | – | – | – | – | 35.5µM | –
CCCN1Cc2cccc(C(=O)Nc3ccc(OC)cc3OC)c2C1=O | – | · | – | · | · | ·
CSCC[C@H](NC(=O)[C@H](CC(C)C)NC(=O)CNC(=O)[C@@H]1CCCN1C(=O)[C@H](Cc1ccccc1)NC(=O)[C@H](Cc1ccccc1)NC(=O)[C@H](CC(=O)O)NC(=O)[C@H](Cc1cnc[nH]1)NC(=O)[C@H](CCSC)NC(=O)[C@@H](N)CC(=O)O)C(N)=O | – | 11µM | – | · | · | ?
CCCS(=O)(=O)Nc1cc(-c2cn3ccc(C)cc3n2)ccc1C | – | · | – | · | · | ·
Cc1ccc(-c2csc(NS(=O)(=O)c3cccc(F)c3)n2)o1 | · | · | – | 28.2µM | · | –
NNc1nncc2ccccc12 | – | – | – | · | 20µM | –
N#Cc1nc(NCC(F)F)c2ncn(-c3cccc(Cl)c3)c2n1 | · | · | – | · | · | ·
CC(NC(=O)/C(C#N)=C/c1ccc(Cl)c([N+](=O)[O-])c1)c1ccccc1 (stereo not given) | – | – | – | – | – | –
COc1ccc(NC(=O)CC2Sc3ncnn3C2=O)cc1 (stereo not given) | – | – | – | – | 2µM | –
CC1NC(=O)NC1CCCCCC(=O)Nc1ccc(F)c(Cl)c1 (stereo not given) | – | – | – | 0.316µM | – | –
Cc1ccc(N=Nc2ccc3ccccc3c2O)cc1 | – | · | · | ? | · | –
CN(C)CCOc1cccc(Cl)c1 | – | – | – | – | 22µM | –
COc1ccc(C(=O)CC2(O)C(=O)N(Cc3cccc(C(F)(F)F)c3)c3ccccc32)cc1 (stereo not given) | – | · | – | · | · | ·
Cc1cccc(NC(=S)NC(=O)/C=C/c2ccco2)c1 | – | – | – | – | – | –
CCCCN(C(=O)c1cc(S(=O)(=O)N2CCCCCC2)ccc1OC)c1ccccc1 | · | · | – | – | · | –
Oc1c(I)cc(I)c2cccnc12 | – | – | – | – | 14µM | –
O=C(OCc1ccccc1)c1ccccc1O | · | – | 79µM | – | · | –
CC(=O)Nc1cc(OC(C)=O)c2nonc2c1OC(C)=O | 1.58µM | 5.01µM | – | 2.51µM | – | ?
CCOc1ccc(-c2c(C(=O)N/N=C/c3cccnc3)nnn2-c2nonc2N)cc1 | – | · | 50.1µM | · | · | –
C=CC1=C(C)C2=NC1=CC1=NC(=CC3=NC(=CC4=NC(=C2)C(C)=C4CCC(=O)O)C(CCC(=O)O)=C3C)C(C=C)=C1C.[Zn] | 35µM | 13µM | · | · | ? | 4.5µM
CN=C1N[C@H](c2ccccc2)N(c2ccccc2)S1 | – | – | – | · | 7.9µM | –
C[C@@]12CCC(=O)C=C1CC[C@H]1[C@H]3CC[C@](O)(C(=O)CO)[C@]3(C)CC(=O)[C@@H]12 | – | – | – | · | – | –
Cc1ccccc1Cn1c(SCc2ccc(C(=O)NCCc3ccccc3)cc2)nc2ccncc21 | – | · | – | · | · | ·
SMILES | BLM helicase inh | RECQ1 helicase | TDP1 inh | L3MBTL1 block | KDM4E inh | APE1 inh
O=C(Oc1c(CN2CCOCC2)cc(Cl)c2cccnc12)c1cccs1 | – | – | – | – | 25.1µM | –
COc1ccc(Cl)cc1NC(=O)N1CCN(Cc2cc(=O)n3nc(-c4ccccc4)sc3n2)CC1 | – | · | – | · | · | ·
O=C(CN1C(=O)C2CCCCN2c2ccc(C(=O)N3CCCC3)cc21)NCc1ccc(F)cc1 (stereo not given) | – | · | – | · | · | ·
Cc1cccc(C(=O)O/N=C(\N)c2cccc([N+](=O)[O-])c2)c1 | – | – | – | – | – | –
O=C(Nc1ccc2nc(SCC(=O)N3CCCC3)sc2c1)c1ccccc1 | – | · | – | · | · | ·
CC1=C(C(N)=O)C(c2ccc(C)cc2)n2nc(SCc3ccccc3F)nc2N1 (stereo not given) | – | · | – | · | · | ·
COc1ccc(CNS(=O)(=O)c2cc3c(cc2Cl)N(C(C)=O)CCO3)cc1 | – | · | – | · | · | ·
O=c1ccc2ccc(O)c(O)c2o1 | · | – | ? | · | 7.08µM | 12.6µM
COc1cccc(C#Cc2c(C=O)n(C)c3ccccc23)c1 | · | · | 18µM | – | · | –
COc1ccc(/C=C2\SC(=S)N(CCCC(=O)Nc3ccc(C(=O)O)cc3)C2=O)cc1OC | – | · | 50µM | · | · | ?
COc1cccc(-c2cncnc2N(C)Cc2ccco2)c1 | – | – | · | · | · | –
O=C(N/N=C/c1ccsc1)c1cc2ccccc2o1 | – | · | 79µM | · | · | –
CCNc1nc(NCC)n2c(SCC(=O)Nc3cccc(F)c3)nnc2n1 | · | · | – | – | · | 11.9µM
CCOc1nc(-c2ccccc2)ccc1-c1noc(-c2ccc(C)cc2)n1 | – | · | – | · | · | ·
O=C1CCc2cc(S(=O)(=O)Nc3cccc(C(F)(F)F)c3)ccc2N1 | · | · | – | · | · | ·
C=CCCCN(Cc1ccccc1)S(=O)(=O)c1ccccc1Br | – | – | 39.8µM | · | – | –
CCCCCn1c(=O)[nH]c2cc(C(=O)N3CCN(c4cccc(Cl)c4)CC3)ccc2c1=O | – | · | – | · | · | ·
CCCCN(CCCNC(=O)CN1N=C(c2ccc(C)cc2)CCC1=O)c1ccccc1 | – | · | – | · | · | ·
N#Cc1c(-c2cccc(Cl)c2)no[n+]1[O-] | · | · | · | · | · | –
Cc1ccc(N(C)C(=O)C2CCN(S(=O)(=O)c3c(C)noc3/C=C/c3c(C)cc(C)cc3C)CC2)cc1 | – | · | – | · | · | ·
CN(C)c1ccc(O)c2c1C[C@H]1C[C@H]3[C@@H](N(C)C)C(=O)C(C(N)=O)=C(O)[C@]3(O)C(=O)C1=C2O | – | – | · | · | ? | ?
O=S(=O)(Nc1cc2nc3ccccc3nc2n1Cc1ccccc1)c1ccc(Cl)cc1 | 5µM | – | – | 4µM | ? | –
CCOc1ccc(/C=C/C(=O)CCC(=O)O)cc1 | – | – | – | – | ? | –
Cc1cc(=O)[nH]c(N/N=C/c2cc(C)n(-c3ccccc3)c2C)n1 | – | – | – | ? | ? | –
O=C(CC(NCc1ccccn1)C(=O)O)Nc1ccccc1Cl (stereo not given) | – | – | – | 20µM | – | ?
O=C(N/N=C/c1ccccc1F)c1cc2c(ccc3ccccc32)o1 | – | · | 8.9µM | · | · | –
